# Rows were chosen to be rich in hits. Some 2.4% of all compounds tested hit in one or more screens of this group.
# DYRK1A inh – inhibitors of rat Dyrk1A kinase | ADP-Glo luminescence, NFATc1 peptide | AID 504441 | inhibition, % at 12.5 µM | 310,000 tested, 0.43% active;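 note: plate controls were vehicle with enzyme for no effect and no enzyme for full effect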
# INS-1E GSIS act – primary screen for activators of insulin secretion dependent on glucose, INS-1E cells, GLuc reporter luminescence. INS-1E GLuc reporter insulin secretion, 2-3 h. activation, % at 16.6 µM. 370,000 tested, 0.61% active. AID 743287;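 active = lowest replicate activation of at least 40%, so every replicate reaches that level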;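 note: 0% = median of neutral control wells and 100% = median of IBMX positive control wells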
# miR-122 sensor – blocks miR-122 activity in Huh7 sensor cells. activation (reporter increase), % at 12.5 µM. 340,000 tested, 0.3% active. Huh7 miR-122 Renilla luciferase sensor, 48 h; neutral wells = 0, positive control = 100;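 active = mean replicate activation score at least 90 and every replicate individually at or above 90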;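 note: higher luciferase means less miR-122 activity so hits act as miR-122 inhibitors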
# NSD2 HMT inh – blocks human histone methyltransferase NSD2; O96028; AID 743445; NSD2 peptide methylation, AlphaScreen, 120 min; 310,000 tested, 0.54% active; inhibition, % at 12.5 µM
# Wnt bcat act – activates Wnt/beta-catenin signaling in a reporter cell assay. activator, plate reader. activation, % at 9.35 µM. 300,000 tested, 1.2% active; in the data active = activation above about 30%, passing the limit was not always enough;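 note: 0% = neutral control wells and 100% = positive control wells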
# MITF act – MITF TRPM1 promoter activation in melanoma cells; SK-MEL-5 TRPM1-promoter luciferase, 24 h; % of positive control, neutral wells = 0; activation, % at 12.5 µM; 300,000 tested, 0.75% active;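 active = mean activation of at least 80% with every replicate also reaching 80%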;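 note: 0% = neutral control wells and 100% = parthenolide positive control wells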
# Numbers without * were called inactive; ? = inconclusive; nt = no result given; [ ] = another dose, or the depositor's remark. Cut-off read from the data, not from the text of the source, unless noted: active = inhibition above about 50%; inactive = the rest.
SMILES,DYRK1A inh,INS-1E GSIS act,miR-122 sensor,NSD2 HMT inh,Wnt bcat act,MITF act
NC(=S)Nc1cccc2cnccc12,17.1,nt,2.2,-1.4,nt,-0.5
Cc1cc2ncc(-c3cccc(Cl)c3)cn2n1,3.5,21.6,1.6,11.9,23.6,55.8
C/C(=N\Nc1ccccn1)c1ccc(C(C)C)cc1,-1.3,1.3,-3.2,4.0,4.5,125.1*
CSc1nc(Cl)cc(Nc2ccc(O)cc2)n1,18.9,17.4,nt,-1.6,37.8*,19.7
Cc1ccc(O)c(N=Nc2ccccc2)n1,3.4,-2.3,-4.1,nt,41.1*,68.2
COc1cc(OC)c(S(=O)(=O)NCc2ccco2)cc1S(=O)(=O)NCc1ccco1,-2.0,29.3,40.0,-0.2,nt,-10.2
NC(=O)c1ccccc1N/C=C/C(=O)c1ccc(Cl)cc1,0.8,nt,11.5,-0.8,0.5,17.5
O=C(/C=C/c1ccc(Cl)cc1)NC(=S)Nc1ccc(NC(=O)c2ccco2)cc1,-2.4,49.7*,nt,9.6,nt,-15.0
Cc1cc(NS(=O)(=O)c2ccc(NC(=O)C(C)Oc3ccc(Cl)cc3)cc2)no1 (stereo not drawn),2.9,4.9,nt,2.3,nt,-8.9
CN(C)CCCN=c1cc(-c2ccccc2)oc2ccc(Cl)cc12,3.4,9.7,nt,17.3,12.0,84.0*
CCCC(=O)Nc1ccc2c(c1)C(=O)N(C)C[C@@H](OC)[C@H](C)CN(CCc1ccccc1)[C@H](C)CO2,nt,-28.2,-1.1[16.7 µM],nt,nt,nt
COc1ccnc(N2CCN(c3cccc(C(F)(F)F)c3)CC2)c1C#N,-2.9,72.7*,nt,-2.5,-1.7,1.3
O=C(c1ccco1)N1CCN(c2ccc(N3CCCCC3)nn2)CC1,-4.7,7.4,-0.7,-0.9,31.4*,99.4*
O=C1NC(c2ccccc2Cl)=N/C1=C/c1ccco1,12.4,-21.1,nt,1.7,52.7*,66.6
COc1cccc(-c2cc(C(=O)NC3CCCCC3)no2)c1,-6.8,-8.3,-2.0,-6.8,4.1,115.3*
COc1ccc(NC(=O)N2C[C@@H]3[C@H](c4ccccc42)[C@@H](CO)N3Cc2ccccn2)cc1,nt,13.9,12.6[16.7 µM],nt,nt,nt
CCCc1cnc(N2CCN(C(=S)NC)CC2)nc1,nt,20.4,-11.5,21.8,39.7*,nt
CC1CCC(=O)N(CCSc2ccccc2)CC1 (stereo not drawn),-8.3,9.0,-9.0,nt,32.8*,87.4*
Cc1ccc(S(=O)(=O)N(C)C[C@H]2Oc3c(NS(=O)(=O)c4ccccc4)cccc3C(=O)N([C@@H](C)CO)C[C@@H]2C)cc1,nt,-10.5,0.3[16.7 µM],nt,nt,nt
O=[N+]([O-])c1nn(-c2ccc3c(c2)OCCO3)n(O)c1=NC1CCCCCC1,6.2,nt,-0.6,6.9,nt,16.6
O=C(COC(=O)c1c2c(nc3ccccc13)CCN(Cc1ccccc1)C2)Nc1c(F)cccc1F,-5.5,12.1,174.8*,1.1,nt,-5.1
Cc1ccccc1-c1cnc2c(c1)C(=O)N([C@@H](C)CO)C[C@H](C)[C@@H](CN(C)C(=O)c1ccc(F)cc1)O2,nt,-20.5,nt,nt,nt,nt
Cc1noc(C)c1NC(=O)N(C)C[C@@H]1Oc2ccc(NS(=O)(=O)c3ccccc3)cc2CC(=O)N([C@@H](C)CO)C[C@@H]1C,nt,6.5,5.1[16.7 µM],nt,nt,nt
C/C(=N\Nc1cccc2cccnc12)c1ccc[nH]1,-6.5,7.8,8.3,1.0,41.8*,47.5
O=C(/C=C/Nc1ccc(Br)cn1)c1cccc(OC(F)F)c1,-0.9,nt,1.8,-2.4,14.9,93.4*
SMILES,DYRK1A inh,INS-1E GSIS act,miR-122 sensor,NSD2 HMT inh,Wnt bcat act,MITF act
O=C1CSC(c2ccc([N+](=O)[O-])cc2)N1C1CCCCC1 (stereo not drawn),-4.3,86.9*,nt,-1.6,-0.2,-8.4
c1ccc(-n2nnc(-c3nccs3)n2)cc1,4.8,7.0,4.2,nt,40.0*,?
O=[N+]([O-])c1nn(-c2ccc3c(c2)OCCO3)n(O)c1=NC1CCCC1,-0.1,3.9,5.5,-1.0,32.6*,nt
CC(=O)Nc1nc(C)c(-c2csc(Nc3cccc(C(C)=O)c3)n2)s1,39.6,-5.0,nt,0.7,2.2,-62.5
COc1ccccc1NC(=O)N1C[C@H](O)COC[C@@H]2O[C@H](CC(=O)NCc3ccccc3)CC[C@H]21,nt,-1.3,0.6[16.7 µM],nt,nt,nt
COc1ccc(NC(=O)Nc2ccc3c(c2)C(=O)N([C@@H](C)CO)C[C@H](C)[C@@H](CN(C)C(=O)C2CCCCC2)OCCCC[C@H](C)O3)cc1,nt,10.3,-4.1[16.7 µM],nt,nt,nt
C[C@@H]1CN([C@@H](C)CO)C(=O)c2cc(/C=C/c3ccccc3)cnc2O[C@@H]1CN(C)C(=O)Nc1ccc(C(F)(F)F)cc1,nt,-0.3,nt,nt,nt,nt
